A selection follows.
aSyn 5UTR act: Activators via SNCA 5'UTR binding, MLPCN | alpha-synuclein 5'UTR reporter, activators screen | activity score, % (tested at 7.5 µM), hits read low | actives 7.1% (n = 300,000); in the data active = activity score below about -60%
* = called active by the depositor.

SMILES	aSyn 5UTR act
CCOc1ccc(NC(=O)c2ccccc2OC)cc1	-140*
CC1CCCN(c2ccc([N+](=O)[O-])cc2C(=O)c2ccccc2)C1 (configuration not stated)	84
CCC(=O)Nc1c(C(=O)Nc2cccc(OC)c2)oc2ccccc12	-123*
O=C(Nc1ccccc1)Nc1ccc(Cl)nc1Cl	-93*
COc1ccc2oc(C(=O)NC3CCCCC3)c(C)c2c1	-99*
O=C(CCCc1ccccc1)Nc1ccccn1	-111*
CCOC(=O)c1cnn(-c2ncnc3c2cnn3C)c1N	-94*
COc1ccc(/C=C2\CCCC(C(=O)C(F)(F)F)=C2O)cc1	-67*
CCC(C)N(CC(=O)Nc1cccc(C)c1C)C(=O)CCl (configuration not stated)	-88*
CC(C)(C)C(=O)Nc1nnc(SCc2ccc(F)cc2)s1	-82*
O=C(Nc1ccc(-c2nc3cc(Cl)ccc3o2)cc1)C1CCCO1 (configuration not stated)	-81*
Cc1cc(C)cc(NC(=O)c2cc(C)n(Cc3cccs3)c2C)c1	-117*
COC(=O)c1ccc(/C=C/c2ccc3cccc(OC)c3n2)cc1	-97*
CCCSc1nnc(NC(=O)Nc2ccccc2)s1	-92*
CCc1ccc(N=c2c([N+](=O)[O-])nn(-c3ccccc3)n2O)cc1	-88*
COc1cccc(NC(=O)Nc2cccs2)c1	-80*
O=Nc1ccc(O)c2ncccc12	-236*
O=C(Nc1ccc(Cl)cc1)c1ccco1	-131*
CCCOc1ccc(C(=O)Nc2ccccc2[N+](=O)[O-])cc1	-401*
O=C(Cn1nnc(-c2ccc(NC(=O)c3ccccc3F)cc2)n1)NCc1ccc(F)cc1	-66*
NNc1nc2ccccc2c(=O)n1Cc1ccccc1	-133*
O=C(COc1ccccc1CNCc1ccccc1)Nc1ccccc1	-91*
O=C(Cc1ccccc1)Nc1ccc(NC(=O)c2ccccc2)nc1	-184*
NS(=O)(=O)c1cccc(NC(=O)CCSc2ccccc2Cl)c1	-120*
COc1ccc(/C=N/Nc2ncnc3sc(C)c(C)c23)cc1	-114*
SMILES	aSyn 5UTR act
CCC1=Nc2cc(C(=O)NCC3CCCO3)ccc2Sc2ccc(Cl)cc21 (configuration not stated)	-74*
CC(C)c1ccc(NC(=O)c2cccnc2)cc1	-247*
Clc1ccc(OCc2nc(-c3ccncc3)no2)c(Cl)c1	-132*
CCOC(=O)C(C)Oc1cccc2c(=O)n(CC(=O)NCc3ccccc3)ccc12 (configuration not stated)	73
O=C(Nc1ccccc1)c1cnc2n(c1=O)CCS2	-100*
CCOC(=O)c1cnc(-n2nc(C)cc2C)nc1NNc1nc(-c2ccccc2)cc(-c2ccccc2)n1	82
Nc1nonc1C(=O)N/N=C/c1ccc(-c2cccc(C(=O)O)c2)o1	-63*
O=C(Nc1ccc2ncccc2c1)c1cccc(Br)c1	-375*
Cc1nc(NC(=O)CN2CCOCC2)sc1-c1ccccc1	-74*
O=C(Cn1cnc2ccccc21)c1ccc(Cl)cc1	-71*
CSc1nc(Oc2ccc3ccccc3c2)c2sccc2n1	82
Cc1nc2c(s1)sc1ccccc12	-76*
CCCN1C=CC(=C2C(=O)c3ccccc3C2=O)C=C1	132
CSc1ncc(C(=O)Nc2ccc(C(C)=O)cc2)c(C)n1	-87*
O=C(Nc1ccccc1)C1COc2ccccc2O1 (configuration not stated)	-82*
CCOC(=O)c1ccc(NC(=O)c2nc(S(=O)(=O)Cc3ccccc3)ncc2Cl)cc1	54
Cc1cc(NC(=O)CCl)n(-c2nc3ccccc3s2)n1	-77*
COC(=O)C(Cc1ccc(OC(=O)c2ccccc2Cl)cc1)N1Cc2ccccc2C1=O (configuration not stated)	-88*
O=C1/C(=N\S(=O)(=O)c2cccs2)C([n+]2ccc(CCCc3ccccc3)cc2)=C([O-])c2ccccc21	91
COc1ccc(NC(=O)CSc2n[nH]c(N)n2)cc1OC	-92*
COc1cccc(C(=O)N=c2sc3cc(S(C)(=O)=O)ccc3n2C)c1	-127*
CCCN(CCC)CCNC(=O)c1cc2c(-c3ccccc3F)nn(C)c2s1	-62*
COc1ccc(/C=N/Nc2cc(C)nc3c(C)cccc23)cc1	-81*
COC(=O)c1[nH]c2ccc(Br)cc2c1NC(=O)CN1CCN(C2CCCCC2)CC1	75
COc1cccc(-c2ccc(C#N)c(OC(=O)c3c(Cl)cccc3Cl)n2)c1	-74*
SMILES	aSyn 5UTR act
c1ccc(-c2noc(-c3ccncc3)n2)nc1	-62*
N#C/C(=C\c1ccc(Sc2ccccc2)o1)c1nc2ccccc2[nH]1	-219*
O=C(Oc1ccc(/C=N/NC(=O)c2ccccn2)cc1)c1ccc(Br)cc1	-124*
CCOc1cccc(C(=O)Nc2cccc(C(C)=O)c2)c1	-151*
CCCCn1nnc(NC(=O)c2ccc(-c3ccccc3)cc2)n1	-129*
N#C/C(=C(/O)c1cccc(F)c1)c1nc2ccccc2s1	-149*
O=C(/C=C/c1ccc(Br)cc1)c1ccc(NC2=NCCCS2)cc1	-99*
CC[n+]1c(/C=C/c2ccc(OC(C)=O)c(OC)c2)ccc2ccccc21	-72*
CCCn1c(C2CCCN2c2nc(-c3cccc(Br)c3)cs2)nc2ccccc21 (configuration not stated)	-93*
COc1ccc(-c2c(C)c3ccc(OCC(C)=O)cc3oc2=O)cc1	-142*
Cc1ccc(NC(=O)c2cnccn2)c(Br)c1	-87*
Cc1cc(N2CCOCC2)nc2ccc(NC(=O)CCC(=O)N3CCCCC3)cc12	-90*
Cc1nc(C)c(C(=O)Nc2nc3c(C)cccc3s2)o1	-74*
CC(C)CNC(=O)c1cc(-c2ccc(Cl)c(Cl)c2)on1	-118*
COc1cccc(NC(=O)/C=C/c2ccco2)c1	-158*
Cn1cc(/C=C/c2cc[n+](C)cc2)c2cc(Cl)ccc21	64
O=C(NC(=S)Nc1ccccn1)c1ccco1	-173*
COC(=O)Cn1c(=NC(=O)c2cccc(OC)c2)sc2cc(OC)ccc21	-87*
O=C(NC(=S)Nc1ccccc1Br)c1ccc2c(c1)OCO2	-137*
CN(C)CCCN(C(=O)c1ccco1)c1nc2cc3c(cc2s1)OCO3	-185*
O=C(N/N=C/c1ccc(O)cc1O)c1ccc(CN2C(=O)c3cccc4cccc2c34)cc1	62
CC(=O)Nc1ccc(/C=N/Nc2nc3ccccc3[nH]2)cc1	-101*
c1cncc(-c2nc3c(ccc4ccccc43)[nH]2)c1	-193*
CCCC(=O)NC(c1cccs1)c1cc(Cl)c2cccnc2c1O (configuration not stated)	99
COc1ccc(/C(N)=N/OC(=O)CSc2ccccc2)cc1	-162*
SMILES	aSyn 5UTR act
CCOC(=O)c1ccc(NC(=S)N2CCC(O)CC2)cc1	-81*
CC(C)CC(NC(=O)C1CCC(C)CC1)C(=O)Nc1ccc2c(c1)OCCO2 (configuration not stated)	-62*
Cc1cc(NC(=O)c2ccco2)ncc1NC(=O)Cc1ccccc1	-119*
CS(=O)(=O)c1sc(C#N)c2c1C(=O)CC(c1ccccc1)C2 (configuration not stated)	81
Cc1ccc(Nc2nc3ccccc3c(=O)[nH]2)cc1C	-195*
CCc1nc(SCc2ccc(Br)cc2)n[nH]1	-88*
CCN(CC)CCn1c(NC(=O)c2ccc(C)cc2)nc2ccccc21	-65*
CSc1nc(O)c(N=Nc2ccc(F)cc2F)c(=O)[nH]1	-138*
Cc1c(C(=O)N2C[C@@H](C)O[C@@H](C)C2)oc2c(F)cccc12	-73*
O=[N+]([O-])c1ccc(CSc2nc3ccccc3[nH]2)cc1	-114*
O=C(Nc1ccc(Cl)cc1)c1ccc2snnc2c1	-149*
O=C(N/N=C/c1cccc([N+](=O)[O-])c1)c1ccc2c(c1)OCCO2	-126*
CC1CCN(C(C(=O)NC2CCCCC2)c2cc3c(cc2[N+](=O)[O-])OCO3)CC1 (configuration not stated)	-102*
CC1(C)Cc2c(c(N3CCOCC3)nc3sc(C(=O)Nc4ccccc4)c(N)c23)CO1	-74*
CC1CCN(CC(CS(=O)(=O)c2ccc([N+](=O)[O-])cc2)N2CCC(C)CC2)CC1 (configuration not stated)	-66*
COc1ccccc1C(=O)Nc1ccc(-c2nnn(CC(=O)N3CCN(C(=O)c4ccco4)CC3)n2)cc1	-79*
